# Publication PMC3795721, “Screening for Protein-DNA Interactions by Automatable DNA-Protein Interaction ELISA”
# Target: AT4G31550 (Arabidopsis thaliana, UniProt Q9SV15 228-325)
# Experiment: DPI-ELISA; DPI-ELISA, streptavidin 384-well plate, 1-2 pmol biotinylated dsDNA per well, crude native E. coli extract, anti-His detection; buffer as in Brand et al. [46],; high values mean tight binding
# Conditions: tags: C-terminal His (pET-DEST42); label: 5' biotin on forward strand; dsDNA, one strand shown
# Chain of AT4G31550 (Q9SV15 228-325): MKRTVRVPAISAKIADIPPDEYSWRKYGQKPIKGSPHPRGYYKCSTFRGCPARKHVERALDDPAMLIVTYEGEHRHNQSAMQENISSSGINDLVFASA
row,Sequence,binding signal
1,AAAAAACCTCTTGTCTCTGCTCTCCCAAAA,0.575 ± 0.106 absorbance
2,AAAAAAAAATCGAATTTGGACTTCCGAAAA,0.775 ± 0.0354 absorbance
3,AAAAAACATTGATAAAATCTCCAGGCAAAA,0.63 ± 0.141 absorbance
4,AAAAAATGCCATTGTACCTGTGTTCGAAAA,0.395 ± 0.0354 absorbance
5,AAAAAAGGCTGTGGCCAATGTTCGTAAAAA,0.55 ± 0.0566 absorbance
6,AAAAAATGCCCTTTTTATCTTTATGTAAAA,0.65 ± 0.0707 absorbance
7,AAAAAATTAGACGCTACACTTACGGTAAAA,0.665 ± 0.106 absorbance
8,AAAAAAATGTTCAAGCTCGATCTACAAAAA,0.63 ± 0.127 absorbance
9,AAAAAACACGCCATTGACACTGGTAAAAAA,1.67 ± 0.219 absorbance
10,AAAAAAACCCGTGCCTGCCTATTGCAAAAA,0.395 ± 0.0495 absorbance
11,AAAAAACTAGGTATCGGTAGGCGCCGAAAA,0.6 ± 0.0849 absorbance
12,AAAAAAGGAAGTACTGACGATCTGGAAAAA,0.615 ± 0.148 absorbance
13,AAAAAAACGATACGGTATCTAGAAAA,0.525 ± 0.0495 absorbance
14,AAAAAAAAGCGTTACATCATATGGAAAAAA,0.56 ± 0.0566 absorbance
